Hits are enriched below; roughly 2% of the tested compounds scored in any of these assays.
M4 PAM – human M4 muscarinic receptor positive allosteric modulators, primary screen, CHO-K1 cells, Fluo-8 calcium fluorescence; 0.4% of 360,000 active; activation, % at 3 µM; CHO-K1 hM4/Gqi5, ACh EC20; 0% = ACh EC20, 100% = maximal ACh; Muscarinic acetylcholine receptor M4 (Homo sapiens), P08173; AID 624126, 2012;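 active = activation above its plate's cutoff, the mean activation of sample wells plus 3 SD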
Target sequence (P08173 whole entry, looked up): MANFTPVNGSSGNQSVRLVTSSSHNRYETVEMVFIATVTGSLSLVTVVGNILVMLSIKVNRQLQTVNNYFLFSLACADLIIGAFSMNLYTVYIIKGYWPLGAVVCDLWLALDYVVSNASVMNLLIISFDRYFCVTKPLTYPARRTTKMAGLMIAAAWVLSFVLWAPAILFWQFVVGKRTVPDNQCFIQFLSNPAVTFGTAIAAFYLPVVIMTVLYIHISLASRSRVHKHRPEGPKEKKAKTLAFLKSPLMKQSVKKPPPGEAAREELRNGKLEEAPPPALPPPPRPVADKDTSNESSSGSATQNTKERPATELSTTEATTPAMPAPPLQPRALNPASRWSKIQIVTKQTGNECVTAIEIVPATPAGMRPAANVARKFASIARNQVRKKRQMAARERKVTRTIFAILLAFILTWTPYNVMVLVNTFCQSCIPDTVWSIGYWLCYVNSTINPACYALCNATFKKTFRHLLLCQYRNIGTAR
M4 antag – human M4 muscarinic receptor antagonists, primary screen, CHO cells, Fluo-8 calcium fluorescence; Muscarinic acetylcholine receptor M4 (Homo sapiens), P08173; CHO-hM4 cells, ACh EC80; inhibition, % at 3 µM; 0.73% of 360,000 active; AID 624125, 2012;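 active = inhibition above its plate's cutoff, the mean inhibition of sample wells plus 3 SD, cut at about 27% in these data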
M4 ag – human M4 muscarinic receptor agonists, primary screen, CHO-K1 cells, Fluo-8 calcium fluorescence | Muscarinic acetylcholine receptor M4 (Homo sapiens), P08173 | CHO-K1 hM4/Gqi5; vehicle 0%, full acetylcholine response 100% | activation, % at 3 µM | 0.14% of 360,000 active;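 active = activation above the run mean over all test wells plus 3 SD, cut at about 32% in these data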;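 note: peak over basal fluorescence ratio per well then scaled between controls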
CHO-K1 Ca PAM – nonselective calcium activators in parental CHO-K1 cells, primary screen, counter-screen for M1 PAM project, cell-based, Fluo-8 calcium fluorescence, full deck, 1536-well; ATP EC20; 0% at ATP EC20, 100% at ATP max; activation, % at 3 µM; 0.02% of 360,000 active; AID 602247, 2012;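 active = activation above the run cutoff, the mean activation of all test compounds plus 3 SD, cut at about 40% in these data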;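 note: peak over basal fluorescence ratio in a 140 s read after ATP addition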
CHO-K1 Ca ag – counter-screen for M1 agonists: effect in parental CHO-K1 cells. Fluo-8 calcium fluorescence; scaled to maximal ATP response, vehicle zero. activation, % at 3 µM. 0.48% of 360,000 active; in the data active = activation above about 15%;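 note: untransfected CHO-K1 host cells lacking M1 receptor as counterscreen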
CHO-K1 Ca antag – M1 antagonist counterscreen hit in parental CHO-K1 cells | ATP-induced calcium, Fluo-8 fluorescence | inhibition, % at 3 µM | 0.6% of 360,000 active;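 active = inhibition above a per-plate cutoff, the plate's mean sample inhibition plus 3 SD, cut at about 24% in these data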
A number is an active result.

Results for N#CC(C#N)=C1C=CC=CN1/C(=C\c1ccco1)C(=O)c1ccc(-c2ccccc2)cc1 ?
M4 PAM: inactive; M4 antag: 27; M4 ag: inactive; CHO-K1 Ca PAM: inactive; CHO-K1 Ca ag: inactive; CHO-K1 Ca antag: inactive

Results for Cc1ccc(S(=O)(=O)CC(=O)N2CCN(c3cccc(C(F)(F)F)c3)CC2)cc1 ?
M4 PAM: inactive; M4 antag: inactive; M4 ag: inactive; CHO-K1 Ca PAM: inactive; CHO-K1 Ca ag: inactive; CHO-K1 Ca antag: inactive

What do the screens show for `COc1cc(/C=C/C(=O)O)cc(S(=O)(=O)Nc2cc(Cl)c(Cl)cc2Cl)c1OC`?
M4 PAM: inactive; M4 antag: inactive; M4 ag: inactive; CHO-K1 Ca PAM: inactive; CHO-K1 Ca ag: inactive; CHO-K1 Ca antag: inactive

How did O=C(CSc1nc2ccccc2c(=O)n1-c1ccc(F)cc1)Nc1ccc(N2CCOCC2)cc1 do in these assays?
M4 PAM: inactive; M4 antag: inactive; M4 ag: inactive; CHO-K1 Ca PAM: inactive; CHO-K1 Ca ag: inactive; CHO-K1 Ca antag: inactive

How did CC(=O)Nc1cccc(OC(=O)N2CCOCC2)c1 do in these assays?
M4 PAM: 27.1; M4 antag: inactive; M4 ag: inactive; CHO-K1 Ca PAM: inactive; CHO-K1 Ca ag: inactive; CHO-K1 Ca antag: inactive

Results for CCOc1ccccc1NS(=O)(=O)c1cn(C)nc1C ?
M4 PAM: inactive; M4 antag: inactive; M4 ag: inactive; CHO-K1 Ca PAM: inactive; CHO-K1 Ca ag: inactive; CHO-K1 Ca antag: inactive

How did O=C1CCC(C(=O)N(CCO)Cc2ccccc2)CN1CCc1cccc(F)c1 (centres undefined) do in these assays?
M4 PAM: inactive; M4 antag: inactive; M4 ag: inactive; CHO-K1 Ca PAM: inactive; CHO-K1 Ca ag: inactive; CHO-K1 Ca antag: inactive

What do the screens show for `O=C(NCCN1CCOCC1)c1ccc2c(c1)N(Cc1ccc(Cl)cc1)C(=O)CS2`?
M4 PAM: inactive; M4 antag: inactive; M4 ag: inactive; CHO-K1 Ca PAM: inactive; CHO-K1 Ca ag: inactive; CHO-K1 Ca antag: inactive

What do the screens show for `Cc1ccc(C(=O)Nc2nn(C)c3cccc(F)c23)cc1`?
M4 PAM: inactive; M4 antag: inactive; M4 ag: inactive; CHO-K1 Ca PAM: inactive; CHO-K1 Ca ag: inactive; CHO-K1 Ca antag: inactive

Results for Cc1cc(-c2cn3ccccc3n2)c(C)n1-c1ccccc1 ?
M4 PAM: inactive; M4 antag: 41.0; M4 ag: inactive; CHO-K1 Ca PAM: inactive; CHO-K1 Ca ag: inactive; CHO-K1 Ca antag: inactive

How did Cc1noc(C)c1C(=O)OCC(=O)Nc1ccc(N2CCOCC2)cc1 do in these assays?
M4 PAM: 20.1; M4 antag: inactive; M4 ag: inactive; CHO-K1 Ca PAM: inactive; CHO-K1 Ca ag: inactive; CHO-K1 Ca antag: inactive

How did CN(C)Cc1ccccc1CCc1ccccc1 do in these assays?
M4 PAM: inactive; M4 antag: 31; M4 ag: inactive; CHO-K1 Ca PAM: inactive; CHO-K1 Ca ag: inactive; CHO-K1 Ca antag: inactive

Results for O=C(COc1ncnc2ccccc12)N1CCN(S(=O)(=O)c2ccc(Cl)cc2)CC1 ?
M4 PAM: inactive; M4 antag: inactive; M4 ag: inactive; CHO-K1 Ca PAM: inactive; CHO-K1 Ca ag: inactive; CHO-K1 Ca antag: 63

Results for C(C#CCCCCCCCCC[n+]1ccccc1)#CCCCCCCCCC[n+]1ccccc1 ?
M4 PAM: inactive; M4 antag: 92; M4 ag: inactive; CHO-K1 Ca PAM: inactive; CHO-K1 Ca ag: inactive; CHO-K1 Ca antag: inactive

Results for Cn1c(=O)[nH]c(=O)c2c1nc([N+](=O)[O-])n2Cc1ccccc1 ?
M4 PAM: 41; M4 antag: inactive; M4 ag: inactive; CHO-K1 Ca PAM: inactive; CHO-K1 Ca ag: inactive; CHO-K1 Ca antag: inactive

Results for COc1ccc(NC(=O)C2CCCN(CCCc3ccccc3)C2)cc1OCC(C)C (centres undefined) ?
M4 PAM: inactive; M4 antag: 28.5; M4 ag: inactive; CHO-K1 Ca PAM: inactive; CHO-K1 Ca ag: inactive; CHO-K1 Ca antag: inactive

What do the screens show for `CCCCn1c(N)c(N(CC(C)C)C(=O)CSC(C)C(=O)Nc2cc(C)on2)c(=O)[nH]c1=O` (centres undefined)?
M4 PAM: inactive; M4 antag: inactive; M4 ag: inactive; CHO-K1 Ca PAM: inactive; CHO-K1 Ca ag: inactive; CHO-K1 Ca antag: inactive

Screens (PubChem)
